# Measurements taken from PubChem BioAssay AID1625 (Sanford-Burnham Center for Chemical Genomics, 2009).
# Hit rate of the full screen: of about 190,000 compounds, about 570 (0.3%) were called active.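 How the source made its calls: active means z-score above 3 at 5 µM with at least 500 cells counted in the well; inconclusive means wells under 500 cells, flagged as cytotoxic or low count; inactive means the rest.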 The full list was thinned out, with actives kept by preference.
# Test: insulin promoter activators in MIN6 cells, imaging, high-content screening, mouse beta cells (AID 1625);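 on cell count: total cells summed across four imaged fields per well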
# Conditions: MIN6 insulin promoter-GFP reporter, at 5 µM; cell count: measured here: cytotoxicity, nuclei count; z-score: stronger effect = higher value
Structure (SMILES),cell count [cells],z-score
CCOc1cc2c(cc1OCC)C(C(=O)O)C(c1ccc(OC)c(O)c1)N(C)C2=O (stereo unspecified),1550,0.1 (inactive)
CN(c1ccccc1)c1ccc(/C=c2\s/c(=C(/C#N)C(=O)C(C)(C)C)n(Cc3ccco3)c2=O)cc1,1460,12.8 (active)
O=C(Cc1cccs1)Nc1nnc(C2CC2)s1,1650,1.57 (inactive)
O=C1CN(C(=O)COC(=O)c2cnc(Cl)c(Cl)c2)c2ccccc2N1,1340,0.22 (inactive)
CCOCCCN(C(=O)Cn1nnc(-c2ccc(OC)c(OC)c2)n1)C(CC)C(=O)NC1CCCC1 (stereo unspecified),1200,1.26 (inactive)
CCOc1c2ccc(C(=O)NCc3ccc(OC(F)(F)F)cc3)cc2nn1C,1370,2.39 (inactive)
Nc1nc(O)c(CC(=O)O)s1,1490,-0.64 (inactive)
O=C(CNC(=O)c1ccco1)OCC(=O)c1ccccc1,1220,4.35 (active)
CCOC(=O)C1CCN(C(=O)Nc2ccc(C)c(Cl)c2)CC1,1020,-0.22 (inactive)
Cc1cccc2cc3c(N)c(C(=O)N4CCCc5ccccc54)sc3nc12,725,6.25 (active)
CNC(=S)NNC(=O)c1cccn(Cc2ccccc2)c1=O,1390,-0.17 (inactive)
COc1c(C=O)c(CCN(C)C(=O)c2ccc(F)cc2)cc2c1OCO2,1010,0.62 (inactive)
CCn1c(Cc2cccs2)nnc1SCC(=O)c1ccc(C)cc1,827,-1.87 (inactive)
CN1CCN(C(c2cc3cc4c(cc3[nH]c2=O)OCCO4)c2nnnn2C2CCCC2)CC1 (stereo unspecified),1180,-0.16 (inactive)
Cc1cc(C)c(NC(=O)CN2C(=O)NC(Cc3ccccc3)C2=O)c(C)c1 (stereo unspecified),1480,0.2 (inactive)
CCc1ccc(S(=O)(=O)Nc2ccc(C)c(NS(C)(=O)=O)c2)cc1,1030,0.6 (inactive)
Cc1ccccc1NC(=S)NNC(=O)c1cccc(Br)c1,1120,0.03 (inactive)
CN1CCN(CCNC(=O)Nc2ccc([N+](=O)[O-])cc2)CC1,1230,0.23 (inactive)
CC(C)OCCCNC(=O)C1CC(=O)N(C2CCCCCCC2)C1 (stereo unspecified),1560,-0.3 (inactive)
CN(CCCNC(=O)CN1C(=O)CC(C)(C)S(=O)(=O)c2ccccc21)C1CCCCC1,1010,3.03 (active)
COc1ccc(-c2nnn(CC(=O)N(CCO)C(C(=O)NC3CCCC3)c3ccc(F)cc3)n2)cc1 (stereo unspecified),941,3.28 (active)

Structure (SMILES),cell count [cells],z-score
N#C/C(=C\N1CCOCC1)S(=O)(=O)c1ccc(Cl)cc1,930,-0.15 (inactive)
O=C(NCCCN1CCCCCC1)C1CC(=O)N(C2CCCC2)C1 (stereo unspecified),1560,4.02 (active)
O=C(CS(=O)(=O)Cc1ccccc1)NCC1CCCO1 (stereo unspecified),1220,-0.17 (inactive)
CCN(CC)CCNCC(=O)Nc1ccc(Oc2ccccc2)cc1,919,-0.39 (inactive)
NNC(=O)c1oc2nc(-c3ccccc3)cc(-c3ccco3)c2c1N,1010,1.58 (inactive)
Cc1nn(CC2CC2)c(=O)n1N(C)c1ncc(C(F)(F)F)cc1Cl,1660,-0.16 (inactive)
CCOC(=O)C1=C(CN2CCCCCC2)NC(=O)NC1c1cccc([N+](=O)[O-])c1 (stereo unspecified),1200,0.23 (inactive)
O=S(=O)(c1ccc(Cl)cc1)N1CCCN(c2ccc(C(F)(F)F)cn2)CC1,1100,-0.98 (inactive)
CC(C)NC(=O)/C(C#N)=C\c1ccc(N(C)C)c(Br)c1,1460,0.33 (inactive)
Cc1ccc(CNC(=O)CC2Sc3ccccc3NC2=O)cc1 (stereo unspecified),1420,-0.57 (inactive)
CC(=O)N1N=C(c2ccncc2)OC1(Cc1ccccc1)Cc1ccccc1,1090,0.04 (inactive)
COC(=O)c1sccc1NC(=O)COc1ccc(Cl)cc1,2220,-0.38 (inactive)
O=C(CCCN1C(=O)/C(=C/c2ccccc2)SC1=S)Nc1ccc(O)cc1,1550,-0.31 (inactive)
COc1cccc(NCCC(=O)c2cccc([N+](=O)[O-])c2)c1,1430,-0.59 (inactive)
Cc1nc2c(c(=O)n1Cc1ccco1)c1nc3ccccc3nc1n2Cc1ccccc1,1260,-1.6 (inactive)
CC(=O)N(OCc1ccc(OC(C)C)c(Cl)c1)C(C)=O,1050,-0.14 (inactive)
CC(=O)Nc1ccc(NC(=O)COc2ccc(S(=O)(=O)NC(C)c3ccccc3)cc2)cc1 (stereo unspecified),1520,-0.4 (inactive)
CCOc1c2ccc(C(=O)NCc3ccc4c(c3)OCO4)cc2nn1C,1870,0.4 (inactive)
CC(C)c1nc(SCC(=O)NC(=O)NC(C)(C)C)n[nH]1,976,-0.03 (inactive)
CCOc1cccc(/C=C/c2ccc3ccccc3n2)c1OC(C)=O,1230,-0.46 (inactive)
CSc1ccc(CN2C(=O)NC3(CCCCCC3)C2=O)cc1,1210,-0.36 (inactive)

Structure (SMILES),cell count [cells],z-score
O=C1N(c2ccccc2)C(=Nc2ccccc2)SC12CC2,1070,-0.2 (inactive)
COc1ccc(Cc2nnc(NC(=O)Cc3cccs3)s2)cc1,1270,3.48 (active)
CNC(=S)NNC(=O)c1oc2nc(-c3ccccc3)cc(-c3ccco3)c2c1N,871,3.41 (active)
c1ccc2[nH]c(NCCN3CCOCC3)nc2c1,1180,0.66 (inactive)
O=S(=O)([N-]c1nc2ccccc2nc1-[n+]1ccc(Cc2ccccc2)cc1)c1ccc(Br)s1,1020,-0.15 (inactive)
CC(C)CN(CC(C)C)CC(O)CN(c1ccccc1)S(=O)(=O)c1ccccc1[N+](=O)[O-] (stereo unspecified),1100,-1.15 (inactive)
CCCCCOC(=O)C1=C(C)Nc2nnnn2C1c1ccc(OC)c(OC)c1OC (stereo unspecified),1410,3.26 (active)
Nc1nnc(SCn2nnc3ccccc3c2=O)s1,1620,0.07 (inactive)
COc1ccc(NS(=O)(=O)c2ccc(Oc3c(C#N)cccc3C#N)cc2)cc1,558,-2.43 (inactive)
O=C(CN1CCN(Cc2ccccc2)CC1)NC(c1ccccc1)c1ccccc1,847,0.25 (inactive)
CC(C)(C)c1cc(C(=O)NCc2cccnc2)ccn1,1480,4.34 (active)
CSc1nc(-c2ccco2)nn1C(=O)c1ccccc1Cl,983,-0.05 (inactive)
CCCN(c1ccc(C)cc1)c1nc(=O)c2cccnc2s1,1150,0.79 (inactive)
CN1CCN(c2ccc(S(=O)(=O)N3CCOCC3)cc2NC(=O)CCc2ccccc2)CC1,1040,0.32 (inactive)
Cc1nc2ccccc2nc1N/N=C/c1ccc(O)cc1O,1210,-3.3 (inactive)
O=C(COC(=O)CNC(=O)c1ccco1)Nc1ccc(F)cc1,1320,-0.26 (inactive)
CCOc1c(Nc2cccc(Cl)c2)c(=O)c1=O,1030,0.15 (inactive)
O=C(Cn1c(N2CCN(C/C=C/c3ccccc3)CC2)nc2ccccc21)c1ccccc1,1150,-0.35 (inactive)
COc1ccccc1Nc1nc(N)nc(CSC(=S)N2CCOCC2)n1,1080,-0.34 (inactive)
Cc1cc(/C=N/Nc2ccc([N+](=O)[O-])cn2)c(C)n1-c1cccc(C(=O)O)c1,1080,-0.44 (inactive)
OC(c1ccccc1)C(CN1CCOCC1)c1ccccc1 (stereo unspecified),1160,-0.19 (inactive)
